Data taken from PubChem BioAssay AID488809 (Broad Institute, 2010).
Measured potencies and affinities stand elsewhere. Results filed as inconclusive are left out. Values without a mark were called inactive. Active and inactive are the calls of the source. No rule for the calls is given here.

Assay: cytotoxicity in NIH-3T3 fibroblasts, dose response, cytotoxicity control for antifungal drug resistance project, cell-based, Alamar Blue, fluconazole, dry powder (AID 488809)
Conditions: NIH-3T3 fibroblasts + fluconazole, Alamar Blue viability, 48 h; series mostly up to 26 µM

| SMILES | outcome | activity change, negative = toxicity |
| --- | --- | --- |
| COC(=O)Cn1nc(-c2ccc(C)cc2)c2ccccc21 | inactive |  |
| O=C(c1ccccc1)N1CCN(c2ccnc3cc(Cl)ccc23)CC1 | inactive |  |
| COc1ccc(OC)c2c(C)cc(N3CCN(C(=O)c4ccc(Cl)cc4)CC3)nc12 | inactive |  |
| CNC(=O)Cn1nc(-c2ccccc2)c2ccccc21 | inactive |  |
| O=C(O)c1nn(Cc2ccc(Cl)cc2)c2ccccc12 | inactive |  |
| COC(=O)Cn1nc(-c2ccc(Cl)cc2)c2ccccc21 | inactive |  |
| O=C(c1ccc(Cl)cc1)N1CCN(c2ccc(Cl)cc2)CC1 | inactive |  |
| O=c1c2[nH]c3ccccc3c2nc2n1CCS2 | inactive |  |
| CCOC(=O)c1c2ccccc2nn1Cc1ccc(Cl)cc1 | inactive |  |
| COc1ccc2c(c1)c1nc3n(c(=O)c1n2CC(=O)N1CCC(C)CC1)CCS3 |  | 15.5% [at 2.6 µM] |
| O=C(Cn1nc(C(=O)N2CCCCC2)c2ccccc21)N1CCOCC1 | inactive |  |
| COC(=O)Cn1nc(C)c2ccccc21 | inactive |  |
| O=C(O)c1c2ccccc2nn1Cc1ccc(Cl)cc1 | inactive |  |
| COC(=O)Cn1nc(-c2ccccc2)c2cc(Cl)ccc21 | inactive |  |
| COC(=O)Cn1nc(-c2ccccc2)c2ccccc21 | inactive |  |
| CC1CCN(C(=O)Cn2c3ccccc3c3nc4n(c(=O)c32)CCS4)CC1 | inactive |  |
| O=C(Cn1nc(-c2ccccc2)c2cc(Cl)ccc21)N1CCOCC1 | inactive |  |
| Cc1nn(S(C)(=O)=O)c2ccccc12 | inactive |  |
| CCCNC(=O)Cn1nc(-c2ccccc2)c2ccccc21 | inactive |  |
| O=C(c1ccc(Cl)cc1)N1CCN(c2ccccn2)CC1 | inactive |  |
